Compound activity from PubChem.
Compounds with a hit are over-represented: about 28% of the library has one in this group of screens.
D1 mod = D1 CRE-luciferase signal change, two-sided – cell-based, HEK293 D1, dopamine EC30, D1 allosteric modulator project, primary screen. D(1A) dopamine receptor (Homo sapiens), P21728. dopamine EC30 potentiation; actives deviate in either direction. B-score at 10 µM. 58,000 tested, 5.9% active. AID 641, 2007;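 active means luminescence count or its row- and column-corrected plate score outside the 99.7% band of the plate's sample wells, on either side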
CYP2C19 act = human CYP2C19 activators, primary screen, biochemical, luminescence. Cytochrome P450 2C19 (Homo sapiens), P33261. recombinant CYP2C19, luciferin-H EGE luminescence; stronger effect = higher value; 0 = fully inhibited enzyme, 1 = untreated enzyme. activation factor at 5 µM. 96,000 tested, under 10 active;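 active means activation factor of at least 2 at 5 µM in the primary screen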;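 further: 0 = wells with 2.5 mM tranylcypromine and 1 = vehicle-only wells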
hDAT+cocaine = changed hDAT dopamine uptake under cocaine IC80, either direction, primary screen, cocaine antagonist project, cell-based, LLC-PK1 hDAT, [14C]-dopamine uptake, MLSMR; B-score at 10 µM; AID 449768, 2010; LLC-PK1 hDAT cells, [14C]-dopamine uptake with cocaine IC80; actives deviate in either direction; 110,000 tested, 1.3% active; Sodium-dependent dopamine transporter (Homo sapiens), Q01959;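 active means Z score or B-score, a plate-position-corrected score, falls beyond the plate's 99.7% confidence bounds, in either direction; inactive means both scores lie inside the 99.7% bounds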;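 further: scored against the spread of the other compound wells on the same plate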
Target sequence (Q01959 whole entry, looked up): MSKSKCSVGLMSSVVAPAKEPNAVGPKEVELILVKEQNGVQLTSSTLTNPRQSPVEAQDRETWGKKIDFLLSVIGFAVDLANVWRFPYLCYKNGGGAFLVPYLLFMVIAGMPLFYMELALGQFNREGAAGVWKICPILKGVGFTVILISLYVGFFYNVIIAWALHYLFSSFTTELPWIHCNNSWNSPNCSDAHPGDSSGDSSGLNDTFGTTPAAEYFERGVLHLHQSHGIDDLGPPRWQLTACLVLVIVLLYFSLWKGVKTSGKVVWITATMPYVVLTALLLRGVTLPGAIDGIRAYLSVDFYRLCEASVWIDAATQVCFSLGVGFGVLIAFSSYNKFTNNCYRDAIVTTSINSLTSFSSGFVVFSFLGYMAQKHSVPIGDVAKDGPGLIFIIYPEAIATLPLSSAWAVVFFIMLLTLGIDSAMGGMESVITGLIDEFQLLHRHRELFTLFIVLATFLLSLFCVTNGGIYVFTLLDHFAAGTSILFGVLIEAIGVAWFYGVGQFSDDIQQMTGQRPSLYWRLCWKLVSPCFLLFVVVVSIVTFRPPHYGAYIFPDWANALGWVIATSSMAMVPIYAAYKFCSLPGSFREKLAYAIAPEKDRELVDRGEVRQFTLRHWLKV
CYP2C19 inh = blockers of cytochrome P450 2C19 activity – biochemical, luminescence, ADME assay, primary screen; CYP2C19 Supersomes, luciferin-H EGE luminescence, 30 min; P33261; inhibition, % at 5 µM; 96,000 tested, 21% active;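 active means CYP2C19 inhibition above a set limit at 5 µM in the primary screen, cut at about 50% in these data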;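 further: plate controls were negative control wells for no effect and 2.5 mM tranylcypromine positive control for full effect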
CYP2C9 act = human CYP2C9 activators, primary screen, biochemical, luminescence | Cytochrome P450 2C9 (Homo sapiens), P11712 | recombinant CYP2C9, luciferin-H conversion; stronger effect = higher value; factor 1 = untreated enzyme, 0 = blocked | activation factor at 5 µM | 96,000 tested, 1.4% active | AID 1024, 2008;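 active means activation factor of 2 or more for CYP2C9 at a 5 µM dose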;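 further: 0 = sulfaphenazole-blocked wells and 1 = vehicle-only wells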
CYP2C9 inhib = blockers of cytochrome P450 2C9 activity – biochemical, luminescence, ADME assay, primary screen | CYP2C9 Supersomes, luciferin-H conversion | P11712 | 96,000 tested, 20% active | inhibition, % at 5 µM | AID 777, 2007;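 active means blocking of liver enzyme CYP2C9 beyond about 50% at 5 µM, limit read from the data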
* marks the source's active call; other numbers are inactive results; x = no result given.

SMILES	D1 mod	CYP2C19 act	hDAT+cocaine	CYP2C19 inh	CYP2C9 act	CYP2C9 inhib
Cc1ccc(C(=O)N/C(=C/c2ccco2)C(=O)Nc2cccc(C)c2)cc1	x	0.5	1.9	51*	0.1	90*
CCOC(=O)c1cnc(SC)nc1Oc1cccc(NS(=O)(=O)c2ccccc2)c1	x	0.8	4.2	18	0.2	82*
Cn1c(Cn2c(=O)sc3ccccc32)nnc1SCC(=O)NCc1ccc2c(c1)OCO2	0.074	x	x	x	x	x
O=C(CSc1ncc(-c2ccc(F)cc2)n1Cc1ccco1)Nc1nccs1	-0.31	0.9	-2	8	0.9	9
Cc1c(CCO)c(=O)n(C)n1C(=O)c1ccc(F)cc1	x	0.7	-0.67	26	1	2
Cc1onc(-c2ccccc2)c1C(=O)NCCc1ccc(S(N)(=O)=O)cc1	x	0.9	-0.12	6	1	-2
Cc1cc(/C=N/n2cnnc2)c(C)n1-c1ccc(Cl)cc1Cl	-0.4	0	1.3	99*	0.1	94*
COc1ccccc1N1CCN(C(=O)c2cccc(N3C(=O)NC4CC3(C)Oc3ccccc34)c2)CC1 (stereo not given)	x	1	2.1	4	0.9	13
Cc1oc(=O)c(NC(=O)c2cccc(Cl)c2)cc1C(=O)c1ccccc1	x	0.8	-0.093	25	0.9	6
Cn1c(=O)[nH]c(=O)c2c1nc(SCCN1CCOCC1)n2CCCc1ccccc1	2.4	0.8	-0.014	23	0.3	67*
CN(C)Cc1nc2c([nH]1)c(=O)n(C)c(=O)n2C	0.5	0.5	0.35	51*	0.9	6
CCOC(=O)CSc1n[nH]c(NC(=O)c2ccc(F)cc2)n1	x	0.5	0.29	53*	0.8	21
c1ccc(CSc2nnc(-c3ccccn3)n2-c2ccccc2)cc1	x	0.8	-0.71	24	0	99*
C/C(CC(=O)NCc1ccco1)=N\NC(=O)C(c1ccccc1)c1ccccc1	x	0.9	-0.17	6	0.5	51*
COc1ccc(N(CC(=O)NCc2ccco2)S(=O)(=O)c2c(C)nn(C)c2C)cc1	-0.015	0.3	1	75*	0.8	20
CCn1c(Cn2nnc(-c3ccccc3)n2)nnc1SCC(=O)Nc1ccc(C(C)=O)cc1	0.41	0.7	-0.059	26	0.6	40
Cc1cccc(NC(=O)c2ccc(S(=O)(=O)N3CCCCC3)cc2)n1	0.48	x	0.36	x	x	x
O=C1Nc2ccccc2C1=Nc1ccc(-c2nnc3n2CCCCC3)cc1	-0.34	1	0.55	-5	1.2	-16
CC(=O)OC1c2ccccc2C(=O)N1Cc1ccccc1 (stereo not given)	x	0.5	-0.93	51*	1.2	-17
C=CCn1c(SC2CCOC2=O)nc2sc(CC)cc2c1=O (stereo not given)	x	1	-1.2	2	0.7	31
Cc1nc2cc(C(F)(F)F)ccc2n1C1CCN(CC(=O)NC(C)(C)C)CC1	-0.95	0.7	0.67	33	0.9	12
CCCN1C=CC(=C2C(=O)c3ccccc3C2=O)C=C1	-5.7*	0.2	1.3	76*	0.4	58*
COc1ccc(CCNC(=O)C(=O)NCc2ccc(C)cc2)cc1OC	x	0.9	0.65	12	1.1	-5
Cc1occc1-c1nnc(SCC(=O)Nc2nc(-c3ccccc3)cs2)o1	x	0.8	-1.1	23	0.5	47
CCOC(=O)c1c(C)oc2c1cc(O)c1ccccc12	0.75	0.7	0.56	33	0.3	73*
SMILES	D1 mod	CYP2C19 act	hDAT+cocaine	CYP2C19 inh	CYP2C9 act	CYP2C9 inhib
Cc1cc2nc(CCN(C(=S)NCC(C)C)C3CCCC3)[nH]c2cc1C	x	0.6	2.7*	39	0.6	43
CC12CC3CC(C)(C1)CC(C(=O)Nc1nn[nH]n1)(C3)C2	0.43	0.9	-1.6	11	1	-2
Cn1c(N)c(C(=O)COC(=O)C2CCC(C(C)(C)C)CC2)c(=O)n(C)c1=O (stereo not given)	x	0.8	0.44	19	1.3	-32
CCOC(=O)c1c(C)[nH]c(C(=O)OCC(=O)NC(C)C)c1C	x	1	-0.079	4	0.6	45
COc1ccc(OCC(=O)N2CCN(C(=O)Cc3ccccc3)CC2)cc1	-0.19	0.6	0.32	36	0.8	16
CCCCn1c(SCC(=O)N2CCN(c3ccccc3)CC2)nc2ccsc2c1=O	-0.79	0.5	-0.22	51*	0.1	88*
Cc1c(Cl)cccc1NC(=S)NN1CCOCC1	x	0.3	2.2	67*	1.1	-7
C=CCOC(=O)C1=C[C@H](c2ccc3c(c2)OCO3)C[C@H](OCCCCO)O1	x	x	2	x	x	x
Cc1ccc(Cn2c(C(C)Nc3nc(-c4ccc(F)cc4)cs3)nc3cc(C(F)(F)F)ccc32)cc1 (stereo not given)	x	x	-0.23	x	x	x
O=C(OCc1ccccc1)N1CCOCCOCCN(C(=O)OCc2ccccc2)CCOCCOCC1	x	0.7	2.5	27	0.2	84*
CCCc1cc(C(=O)NNC(=S)NC(C)c2ccccc2)cs1 (stereo not given)	x	0.2	0.023	81*	0.6	44
CC1CCN(S(=O)(=O)c2ccc(NC(=O)CN3CCCC(C)C3)cc2)CC1 (stereo not given)	x	0.9	1.3	14	0.7	27
COc1ccc(C2CC(=O)c3cnc(N4CCN(Cc5ccccc5)CC4)nc3C2)cc1 (stereo not given)	0.18	0.2	0.54	80*	0.1	94*
COC(=O)CSc1nc(N2CCOCC2)c2c(c1C#N)CC(C)(C)N(C)C2	0.023	1	-0.37	5	0.4	56*
COc1cccc(-n2sc3c(c2=S)-c2cc(OC)ccc2NC3(C)C)c1	x	0.9	0.64	12	0.3	69*
Cn1c(CCNC(=O)c2ccco2)nc2cc(NC(=O)c3ccco3)ccc21	0.055	1	-1.3	3	1	1
COC(=O)C(CCSC)NC(=O)c1cccc([N+](=O)[O-])c1 (stereo not given)	x	0.8	-0.57	25	0.9	10
CCCCN(C)C(=O)C1CCN(Cc2ccc(OCc3ccccc3)cc2)CC1	x	x	0.35	x	x	x
O=C(NCc1ccccc1)c1ccc(S(=O)(=O)C(F)F)cc1	x	0.3	-0.65	68*	0.9	9
